Data reported in PubChem BioAssay AID1159580 (chemical genetic matrix, 2015).
Where “and” joins values, the source holds several entries; their conditions need not be identical. Equal entries are not always repeated. Among all 5,500 compounds or so, about 2,000 (36%) were called active. Not shown: some 18% with an inconclusive outcome. Cut-off read from the data, not from the text of the source: active = normalized growth mostly below about 0.91 (no sharp cut-off); inconclusive = no clear call, values can overlap the other calls; inactive = mostly above about 0.92. Some of the results follow.

Assay: chemical genetic growth profiling, strain panel (AID 1159580);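 note: tested at 20 µM; growth read once vehicle control cultures reached saturation at 30 °C; 1 = growth at the plate median or of vehicle wells; lower values mean less growth of the strain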
Settings: S. cerevisiae deletion strains, growth OD

Measured: normalized growth

O=C(O)c1cc(=O)c2c(Cl)cc(Cl)cc2[nH]1
inactive: locus YAL013W, strain DEP1, hits give low values 1 | locus YAL021C, strain ccr4, hits give low values 1 | locus YAL026C, strain drs2, hits give low values 1.02 | locus YAL030W, strain snc1, hits give low values 1.02 | locus YAL040C, strain CLN3, hits give low values 0.995 | locus YBL061C, strain skt5, hits give low values 1.01 | locus YBR009C, strain hhf1, hits give low values 1 | locus YBR021W, strain FUR4, hits give low values 1 | locus YBR023C, strain chs3, hits give low values 1.02 | locus YBR171W, strain sec66, hits give low values 1.01 | locus YBR229C, strain ROT2, hits give low values 1.01 | locus YBR231C, strain swc5, hits give low values 1.02 | locus YBR279W, strain paf1, hits give low values 1.01 | locus YCL011C, strain gbp2, hits give low values 1.01 | locus YCL016C, strain dcc1, hits give low values 1.01 | locus YCL029C, strain bik1, hits give low values 1.01 | locus YCL061C, strain MRC1 (second series), hits give low values 0.998 | locus YCL061C, strain MRC1, hits give low values 1.02 | locus YCL069W, strain vba3, hits give low values 1 | locus YCR088W, strain abp1, hits give low values 1.01 | locus YDL005C, strain med2, hits give low values 1.01 | locus YDL035C, strain GPR1, hits give low values 1.01 | locus YDL040C, strain nat1, hits give low values 1.01 | locus YDL074C, strain BRE1, hits give low values 1 | locus YDL101C, strain DUN1, hits give low values 1.01 | locus YDL134C, strain PPH21, hits give low values 1.02 | locus YDL185W, strain tfp1, hits give low values 1.01 | locus YDL192W, strain arf1, hits give low values 1.02 | locus YDR001C, strain nth1, hits give low values 1.01 | locus YDR069C, strain doa4, hits give low values 1.02 | locus YDR101C, strain arx1, hits give low values 1.03 | locus YDR137W, strain rgp1, hits give low values 1.02 | locus YDR150W, strain NUM1, hits give low values 0.999 | locus YDR159W, strain sac3, hits give low values 1.01 | locus YDR162C, strain NBP2, hits give low values 1.02 | locus YDR195W, strain ref2 1.02 | locus YDR297W, strain sur2, hits give low values 1.01 | locus YDR318W, strain mcm21, hits give low values 1.02 | locus YDR334W, strain swr1, hits give low values 1.01 | locus YDR335W, strain msn5, hits give low values 1.01 | locus YDR363W, strain ESC2, hits give low values 0.974 | locus YDR388W, hits give low values 1.01 | locus YDR392W, strain spt3, hits give low values 0.979 | locus YDR502C, strain sam2, hits give low values 1.01 | locus YEL003W, strain gim4, hits give low values 1.01 | locus YEL037C, strain rad23, hits give low values 1.01 | locus YEL061C, strain CIN8 (second series), hits give low values 1.01 | locus YEL061C, strain CIN8, hits give low values 1 | locus YER002W, strain NOP16, hits give low values 1 | locus YER015W, strain faa2, hits give low values 1.02 | locus YER016W, strain bim1, hits give low values 1.01 | locus YER110C, hits give low values 1.03 | locus YER111C, strain swi4, hits give low values 1.02 | locus YER155C, strain BEM2 (second series), hits give low values 1.03 | locus YER155C, strain BEM2, hits give low values 0.994 | locus YER167W, strain BCK2, hits give low values 1 | locus YFR010W, strain ubp6, hits give low values 1.02 | locus YGL078C, strain dbp3, hits give low values 1.01 | locus YGL086W, strain mad1, hits give low values 1.02 | locus YGL167C, strain pmr1, hits give low values 1.02 | locus YGL173C, strain kem1, hits give low values 1.02 | locus YGL227W, strain vid30, hits give low values 1.01 | locus YGL240W, strain doc1, hits give low values 1.02 | locus YGL248W, strain PDE1, hits give low values 1.01 | locus YGL253W, strain hxk2, hits give low values 1.02 | locus YGR078C, strain PAC10, hits give low values 1 | locus YGR135W, strain pre9, hits give low values 1.03 | locus YGR229C, strain SMI1, hits give low values 1.05 and 0.981 | locus YGR252W, strain gcn5, hits give low values 1 | locus YHR013C, strain ard1, hits give low values 0.987 | locus YHR027C, strain rpn1, hits give low values 1.02 | locus YHR030C, strain SLT2, hits give low values 1 | locus YHR079C, strain IRE1 (second series), hits give low values 1.01 | locus YHR094C, strain hxt1, hits give low values 1.02 | locus YHR129C, strain ARP1, hits give low values 1.01 | locus YHR142W, strain chs7, hits give low values 1.02 | locus YHR200W, strain rpn10, hits give low values 1.01 | locus YIL066C, strain RNR3, hits give low values 1.01 | locus YIL073C, strain SPO22, hits give low values 1.04 | locus YIL125W, strain kgd1, hits give low values 1.01 | locus YIR030C, strain dcg1, hits give low values 1.01 | locus YJL092W, strain hpr5, hits give low values 1.01 | locus YJL095W, strain BCK1 (second series), hits give low values 1.01 | locus YJL095W, strain BCK1, hits give low values 0.998 | locus YJL115W, strain asf1, hits give low values 1.01 | locus YJL129C, strain trk1, hits give low values 1.01 | locus YJL134W, strain LCB3, hits give low values 1.01 | locus YJL154C, strain vps35, hits give low values 1.01 | locus YJL164C, strain tpk1, hits give low values 1.01 | locus YJL166W, strain qcr8, hits give low values 1.02 | locus YJL168C, strain set2, hits give low values 1.02 | locus YJL187C, strain SWE1 (second series), hits give low values 1
